About 83,000 compounds went through this panel and 20% of them were active in at least one assay; those are over-represented in the sample as a whole.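 For each line, cells grew in 96-well plates with the test compound present at a single concentration for 48 hours.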 Calls of active or inactive are those of the source. How the source made its calls: active means growth percent below 10; inactive means the rest.
Tested on: U251 CNS
Test: NCI-60 one-dose screen, 48 h (100 = growth as untreated, 0 = no growth, -100 = all killed)
Settings: 10 µM

Structure (SMILES) | growth
C/C1=C\[C@H](C)C[C@H](C)OC(=O)C[C@H](c2ccc(O)cc2)NC(=O)[C@@H](Cc2c(Br)[nH]c3ccccc23)N(C)C(=O)[C@H](C)NC(=O)[C@@H](C)C1 | -50.6% (active)
NNc1ccccc1 | 103% (inactive)
Oc1c(I)cc(I)cc1I | 106% (inactive)
COC(=O)C1C(O)C(C)C(O)C(C)/C=C\C=C(C)C(=O)Nc2c(C)c(OC(C)=O)c3c(c2O)C(=O)C(C)=C2OCOC(=C23)C(C)=CC(C)(O)C(O)C(C)C1O (stereo not drawn) | 45.9% (inactive)
C=C1C(=O)O[C@@H]2C[C@@H](C)[C@@H]3C=CC(=O)[C@@]3(C)[C@@H](O)[C@H]12 | -100% (active)
CC12OOC(c3ccccc31)c1c2ccc2ccccc12 (stereo not drawn) | 50.3% (inactive)
CC(C)C1(NC(=O)C2CC3c4cccc5[nH]cc(c45)CC3N(C)C2)OC2(O)C3CCCN3C(=O)C(Cc3ccccc3)N2C1=O (stereo not drawn) | 98.8% (inactive)
COC(C(=O)C(O)C(C)O)C1Cc2cc3cc(OC4CC(OC(C)=O)C(OC5CC(O)C(OC)C(C)O5)C(C)O4)cc(O)c3c(O)c2C(=O)C1OC1CC(OC2CC(OC3CC(C)(O)C(OC(=O)C(C)C)C(C)O3)C(O)C(C)O2)C(O)C(C)O1 (stereo not drawn) | 8.24% (active)
